Inconclusive results are not listed. Calls of active or inactive are those of the source. The call rests on the fitted dose curve; in most records, active means well fitted curve in the direction sought with a large enough effect; inconclusive means small, poorly fitted or top-dose-only effect, or another doubt; inactive means no such curve, though single readings can be large or run the other way.
Molecular target: Aldehyde dehydrogenase 1A1 (Homo sapiens) (UniProt P00352)
Experiment: qHTS for Inhibitors of the Aldehyde Dehydrogenase Family (ALDH1A1) Validation screens
Conditions: fluorescence; Potency: ALDH1A1 inhibition validation qHTS; series mostly up to 39.8 µM

SMILES | Potency
O=c1c(-c2ccc(O)cc2)coc2cc(O[C@@H]3O[C@H](CO)[C@H](O)[C@H](O)[C@H]3O)ccc12 | inactive
CC(C)N(CCC(=O)c1ccc2ccccc2c1)Cc1ccccc1 | 70.8 nM (active)
CC(C)(C)c1ccc(S(=O)(=O)/C=C/C#N)cc1 | 89.1 nM (active)
